Measured values from the supplement of paper PMC10981050.
Several values for one entry are separate records, joined by “and”; a condition that tells them apart may be missing. Equal entries are not always repeated. Structures can show the parent of a compound that is named as a salt.

Experiments:
Experiment in all cases: cell viability relative to vehicle control; higher = less cytotoxic
Conditions in all cases: 10 µM
K562 = system: K562
Method in brief: (§1)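 Four leukaemia lines, as CRISPR-edited mutant clones and isogenic wild-type clones, were tested against Selleck bioactive, kinase and epigenetic probe libraries after removal of identity-inconsistent compounds. Cells were exposed to a single 10 µM dose for 48 h, and CellTiter-Glo luminescence was then read. Viability was calculated relative to the on-plate vehicle control.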

MARIMO = system: MARIMO
Method in brief: as §1

MOLM14 = system: MOLM14
Method in brief: as §1

OCI-AML2 = system: OCI-AML2
Method in brief: as §1

Compound	cell viability (K562; SRSF2 genotype: SRSF2 P95H/wt)	cell viability (K562; SRSF2 genotype: SRSF2 wt/wt) [%]	cell viability (MARIMO; SRSF2 genotype: SRSF2 P95H/wt) [%]	cell viability (MARIMO; SRSF2 genotype: SRSF2 wt/wt) [%]	cell viability (MOLM14; SRSF2 genotype: SRSF2 P95H/wt) [%]	cell viability (MOLM14; SRSF2 genotype: SRSF2 wt/wt) [%]	cell viability (OCI-AML2; SRSF2 genotype: P95H/wt) [%]	cell viability (OCI-AML2; SRSF2 genotype: wt/wt) [%]
Cc1ccc(Nc2c(F)cccc2Cl)c(CC(=O)O)c1 [Lumiracoxib (COX-189)]	96% and 98.3%	96.3	98.9	96	100	93.4	109	101
COc1cnc(NS(=O)(=O)c2ccc(N)cc2)nc1 [Sulfameter (Bayrena)]	98.4% and 101%	98.9	106	96	105	102	115	99
Cn1c(O)c(C2=c3ccccc3=NC2=O)c2ccccc21 [Meisoindigo]	22.4% and 19.2%	43.4	0.73	0.66	0.36	0.48	0.36	0.46
O=C(O)[C@H]1O[C@@H](Oc2cc3oc(-c4ccc(O)cc4)cc(=O)c3c(O)c2O)[C@H](O)[C@@H](O)[C@@H]1O [Scutellarin]	103% and 99.4%	96	100	104	102	105	101	109
CC(C)n1cnc2c(NCCc3ccc(O)cc3)nc(-c3csc4ccccc34)nc21 [StemRegenin 1]	50.9% and 50.1%	56	84.6	92.4	64.5	89.6	86.8	83.5
COc1ccc(C=O)c(O)c1 [4-Methoxysalicylaldehyde]	97.5% and 89.5%	97.8	93.5	102	99.4	95.9	97	92
CN[C@@H](C)C(=O)N[C@H](C(=O)N1CCC[C@H]1c1nc(C(=O)c2ccc(F)cc2)cs1)C1CCCCC1	84.3% and 92.2%	89.4	70.1	82.2	58.3	82.3	75.8	90.5
CO[C@@H](C(=O)N1Cc2[nH]nc(NC(=O)c3ccc(N4CCN(C)CC4)cc3)c2C1)c1ccccc1	40.2% and 48.7%	34.3	63.3	69.4	14.3	12.9	6.56	19.3
CCOC(=O)C=P(c1ccccc1)(c1ccccc1)c1ccccc1 [Ethyl (triphenylphosphoranylidene) acetate]	96.8% and 92.7%	98.4	90	99.2	84.5	93	90.2	84.8
NCCCNCCCCNCCCN [Spermine]	104% and 102%	104	103	111	100	103	101	106
N#CC(c1ccc(Cl)cc1)c1c(Cl)cc(-n2ncc(=O)[nH]c2=O)cc1Cl (stereo unspecified) [Diclazuril]	101% and 88.5%	85.2	83.8	94.7	84.4	86.3	91.3	80.8
CC(=O)O[C@H]1C(=O)[C@@]2(C)[C@H]([C@H](OC(=O)c3ccccc3)[C@]3(O)C[C@H](OC(=O)[C@H](O)[C@@H](NC(=O)c4ccccc4)c4ccccc4)C(C)=C1C3(C)C)[C@]1(OC(C)=O)CO[C@@H]1C[C@@H]2O [7-Epitaxol]	19.6% and 30.7%	26.1	7.11	4.44	8	2.61	6.19	12.1
O=C(CCCCCCC(=O)N/N=C/c1ccc(N(c2ccccc2)c2ccccc2)cc1)NO	38.5% and 60.9%	54.6	65.8	18.7	1.58	1.31	0.64	1.98
O=C(O)[C@@]1(CCCCCCOc2ccc(Cl)cc2)CO1 [Etomoxir (Na salt)]	113% and 110%	115	104	110	106	108	107	96.8
CS(=O)(=O)c1cccc(C[C@H](NC(=O)c2c(Cl)cc3c(c2Cl)CCN(C(=O)c2ccc4ccoc4c2)C3)C(=O)O)c1 [Lifitegrast]	96.8% and 97%	90.3	90.5	102	93.7	96.6	92.2	94.9
CC(C(=O)O)c1ccc2c(c1)Cc1cccnc1O2 (stereo unspecified) [Pranoprofen]	105% and 106%	110	110	107	102	105	112	106
Nc1nc(Cl)nc2c1ncn2[C@H]1C[C@H](O)[C@@H](CO)O1 [Cladribine]	94.3% and 104%	101	12.2	8.19	2.38	0.54	4.93	4.28
